# High-throughput results from PubChem BioAssay.
# This is a sample that favours compounds with a hit; in the whole collection about 9.4% have one here.
# ELG1 repair inh = ELG1-dependent DNA repair inhibition; AID 504467; Potency, µM (highest dose often 46.1 µM), for inactives: at the highest dose activity change, negative = inhibition, usual class: inhibitors; hit rate 2.3% among 330,000; HEK293T ELG1-luciferase reporter, luminescence, 16 h; DNA damage induced by 5-fluorouridine; also: % is scaled to controls: 0 for no effect and ±100 for the full control effect; nearly all actives have a fitted effect of over 55% in size
#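 Reporter activity after DNA damage by 5-fluorouridine is monitored. Compound-treated cells incubate 16 hr at 37 °C, then ONE-Glo is added for 30 min before luminescence reading.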
# FLuc counter = firefly luciferase modulation, counter-screen for miR-21 project | AID 588342 | hit rate 6.9% among 360,000 | P08659 | Potency, µM (highest dose often 57.5 µM), for inactives: at the highest dose activity change, negative = inhibition, actives largely listed as inhibitors | purified FLuc, Km substrates, luminescence inhibition;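 also: plate controls were vehicle for no effect and reference inhibitor for full effect; nearly all actives have a fitted effect of over 55% in size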
# Target sequence (P08659 whole entry, looked up): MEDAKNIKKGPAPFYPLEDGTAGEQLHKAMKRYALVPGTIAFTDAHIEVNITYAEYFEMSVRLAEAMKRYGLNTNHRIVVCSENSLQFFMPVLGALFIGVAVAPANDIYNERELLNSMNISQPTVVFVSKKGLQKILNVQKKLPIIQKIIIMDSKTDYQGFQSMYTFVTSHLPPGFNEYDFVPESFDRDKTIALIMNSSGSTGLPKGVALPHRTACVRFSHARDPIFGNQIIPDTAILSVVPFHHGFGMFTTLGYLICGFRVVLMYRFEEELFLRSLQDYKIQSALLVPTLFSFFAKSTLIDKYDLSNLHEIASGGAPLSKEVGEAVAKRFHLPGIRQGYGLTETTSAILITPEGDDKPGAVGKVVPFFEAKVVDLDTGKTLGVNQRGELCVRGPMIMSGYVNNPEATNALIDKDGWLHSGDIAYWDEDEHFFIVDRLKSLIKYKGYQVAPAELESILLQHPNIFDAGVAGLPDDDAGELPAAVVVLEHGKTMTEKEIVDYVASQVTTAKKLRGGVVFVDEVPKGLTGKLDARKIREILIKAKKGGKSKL
#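 Purified P. pyralis luciferase (10nM final) with 10uM D-luciferin and 10uM ATP (Km levels) in 50mM Tris acetate pH 7.5, 10mM Mg acetate, 0.01% Tween-20, 0.05% BSA; qHTS 6-point titration, ~60 µM downward; luminescence read.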
# Rab9 prom act = activates the Rab9 promoter; Huh7 Rab9 promoter-luciferase reporter, luminescence, 24 h; Potency, µM (series often up to 9.22 µM), for the others: at the top dose activation, negative = inhibition, hits mostly activators; hit rate 2.8% among 320,000; AID 485297; also: % of control where 0% means no effect; nearly all actives have a fitted effect of over 60% in size
#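 Rab9 promoter-driven luciferase in stably transfected Huh7 cells; 1500 cells/well rested 2 h, exposed to compound in DMSO for 24 h at 37 °C, 5% CO2. Luminescence read 10 min after adding luciferase reagent at ambient temperature.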
# NPC1 prom act = NPC1 promoter activation; Huh7 NPC1 promoter luciferase reporter, 24 h; AID 485313; Potency, µM (titrated, usually from 9.22 µM), inactives show at the highest dose activation, most hits filed as activators; hit rate 2.4% among 320,000; also: % of control where 0% means no effect; nearly all actives have a fitted effect of over 60% in size
#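 Stably transfected Huh7 (NPC1 promoter→luciferase), 1500 cells/well in Opti-MEM + 10% FBS, 2 h settle, then compound 24 h at 37 °C. Luminescence after 10 min with Amplite reagent.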
# ELG1 genotox = induces genotoxicity in HEK293T cells with luciferase-tagged ELG1; HEK293T ELG1-luciferase reporter, luminescence, 16 h; Potency, µM (top dose mostly 46 µM), for the others: at the highest dose activity change, positive = activation, most hits filed as activators; hit rate 1.3% among 330,000; also: % of control where 0% means no effect; nearly all actives have a fitted effect of over 60% in size
#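 HEK293T cells expressing luciferase-tagged ELG1 were exposed to compound or DMSO vehicle for 16 hr at 37 °C and 5% CO2. Luciferase activity was then measured with ONE-Glo after 30 min at room temperature.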
# SMN2 splice up = enhancers of SMN2 splice variant expression; HEK293 SMN2-luciferase splicing reporter, luminescence, 30-36 h; Potency, µM (series often up to 46.1 µM), for inactives: at the highest dose activity change, positive = activation, actives largely listed as activators; hit rate 2.8% among 210,000; also: % of control where 0% means no effect; nearly all actives have a fitted effect of over 55% in size
#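 HEK293 cells carry an SMN2 minigene-luciferase reporter in which exon 7 inclusion puts luciferase in frame. Cells were seeded at 2000 cells/well, attached for 10-12 hours, then exposed to compounds for 30-36 hours at 37C before ONE-Glo luminescence.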
# An asterisk follows results filed as active; ? = inconclusive; · = not tested or not shown; [ ] = dose if it differs, or a comment. Calls follow the shape of the dose curve; as a rule, active = well fitted curve in the direction sought with a large enough effect; inconclusive = small, poorly fitted or top-dose-only effect, or another doubt; inactive = no such curve, though single readings can be large; an effect the other way counts as inactive or inconclusive. Potency is read from the fitted curve at half-maximal effect.
SMILES,ELG1 repair inh,FLuc counter,Rab9 prom act,NPC1 prom act,ELG1 genotox,SMN2 splice up
O=C(CSc1nc(-c2cccs2)nc2cc(=O)[nH]n12)Nc1cccc(C(F)(F)F)c1,·,-16%,·,·,·,·
CCOC(=O)C1CCC(CN(Cc2ccc(Cl)cc2)S(=O)(=O)c2cc(Cl)cc(Cl)c2)CC1 (stereo not drawn),·,-2%,·,·,·,·
Nc1nc(-c2ccccn2)nc(N)c1Cc1ccccc1F,?,15µM*,?,?,-5%,28%
CC(=O)N1CCN(c2ccc(NC(=O)c3ccccc3Br)cc2Cl)CC1,?,?,7%,-1%,2%,-7%
COc1ccc(OC)c(CNC(=O)CCc2c(C)nc3c(c2C)c(=O)n(C)c(=O)n3C)c1,·,1%,·,·,·,10%
COc1ccc(S(=O)(=O)Nc2cc(S(=O)(=O)c3ccccc3)c(O)c(C)c2C)cc1,·,?,·,·,·,4%
O=C1N/C(=N/N=C/c2ccc(F)cc2)SC1c1ccccc1 (stereo not drawn),16%,15µM*,15%,2%,9%,·
CC(C)N(Cc1ccccc1)C(=O)C1CCCN(c2ncnc3onc(-c4ccc(F)cc4)c23)C1 (stereo not drawn),·,-2%,·,·,·,·
c1ccc(-c2nc(N3CCOCC3)c3ccccc3n2)nc1,16µM*,4%,0%,2%,-7%,5%
COc1ccccc1NC(=O)c1ccc2nc(C)sc2c1,?,?,?,4µM*,7%,·
COc1ccc(N2CCN(CC(O)COc3ccc(C(C)C)c(C)c3)CC2)cc1 (stereo not drawn),·,5%,·,·,·,-16%
Cc1ccc(-c2noc(CCC(=O)Nc3ccc4c(c3)OCO4)n2)cc1,9%,3%,-1%,-4%,2%,1%
O=c1c(=O)n(-c2ccccc2)ccn1Cc1c(F)cccc1Cl,·,1%,·,·,·,·
CCN(CC)CC#CCOC(=O)[C@@](O)(c1ccccc1)C1CCCCC1,·,·,·,·,·,-17%[20.6 µM]
COc1cc(OC)c(-c2nc3ccccc3s2)cc1OC,?,12µM*,9%,10%,-4%,·
CCOC(=O)c1cccc(NC(=O)c2cc3ccccn3n2)c1,·,3µM*,·,·,·,·
CCN1CCN(c2ccc(S(=O)(=O)N3CCOCC3)cc2NC(=O)/C=C/c2ccc(C)cc2)CC1,13%,0%,2%,-4%,?,·
Cc1cc(C)c2c(=O)n(CC(=O)Nc3ccc(Br)c(C)c3)sc2n1,0%,8.5µM*,0%,1%,0%,·
CCc1ccc(C(=O)COC(=O)c2ccc(-c3nnc(-c4ccccc4)o3)cc2)cc1,?,-4%,0.56µM*,0.89µM*,?,7.9µM*
COc1cc(C)ccc1OCC(=O)NC1CCCCCC1,?,17µM*,?,?,?,·
Cc1cc(/C=N/n2c(COc3ccccc3C)nc3ccccc3c2=O)c(O)c([N+](=O)[O-])c1,3%,24µM*,1%,5%,12%,-97%
C=CC[C@@H](CC(=O)N(CCO)Cc1ccccc1)C(=O)N[C@H](C)COC(=O)[C@@H](CC=C)Cc1ccc(F)cc1,?,·,·,·,-7%,·
Cc1cc(/C=N/NC(=O)COc2cccc3cccnc23)c(C)n1-c1ccc(O)cc1,-2%,3.4µM*,30%,20%,5%,?
C/C(=N\Nc1nc2ccccc2[nH]1)c1ccc2c(c1)OCCO2,?,6µM*,-5%,-38%,-4%,·
CCN(CC)c1ccc2c(O)cc(=O)oc2c1,1%,12µM*,1%,0%,3%,7%
SMILES,ELG1 repair inh,FLuc counter,Rab9 prom act,NPC1 prom act,ELG1 genotox,SMN2 splice up
CCCn1c(=O)n(-c2cc(Cl)c(OC)cc2OC)c(=O)c2c3c(sc21)CN(C(C)=O)CC3,·,4%,·,·,·,18%
CC1COC2=C1C(=O)C(=O)c1c2ccc2c1CCCC2(C)C (stereo not drawn),·,·,·,·,·,-1%
CC[C@@H](C)[C@@H](C(=O)N1CCN(C(=O)OC(C)(C)C)CC1)n1cc(CCCCNC(=O)OC(C)(C)C)nn1,21µM*,2%,-3%,-3%,-12%,·
CCC(C)(C)c1ccc(Oc2cccc(C(=O)O)c2)cc1,?,?,?,1.8µM*,14%,22%[9.22 µM]
Cc1cccc(Cn2cc3c(=O)n(CC(=O)Nc4ccc(C)c(F)c4)nc-3c3cc(F)ccc32)c1,·,-14%,·,·,·,·
COCCCn1c(C(=O)NC2CCCCC2C)cc2c(=O)n3cccc(C)c3nc21 (stereo not drawn),13µM*,3%,-3%,-3%,-11%,·
CCc1c(C)nc2ncnn2c1N1CCC(C(=O)Nc2ccccc2)CC1,21µM*,1%,-9%,-6%,-14%,-35%
O=C(N/N=C/c1cccnc1)c1ccccc1Cl,?,11µM*,25%,24%,15%,·
CCCN(CCC)c1nc(Cl)nc(NCCN2CCOCC2)n1,23µM*,0%,-2%,-2%,-11%,-63%
O=C(c1csnn1)N1CCC2(CC1)CCN(C(c1ccccc1)c1ccccc1)CC2,·,·,·,·,·,-8%
Cc1ccc(NC(=O)CN2C(=O)C(c3ccc(F)cc3)=NC2(C)C)c(C)c1,·,3%,·,·,·,7%
CCOC(=O)c1cc(C)n(CC2CCC(C(=O)Nc3ccc(Cl)cc3)CC2)c1C (stereo not drawn),·,3%,·,·,·,·
CCOc1cc(-c2cc(C(=O)O)c3c(-c4ccccc4)[nH]nc3n2)ccc1O,·,?,·,·,·,5%
COc1cc2[nH]c(C(=O)Nc3ccc4c(c3)OCCO4)cc2c(OC)c1OC,-4%,8.5µM*,14%,17%,?,·
CCOc1ccc(CC2NCCc3cc(OCC)c(OCC)cc32)cc1OCC (stereo not drawn),15µM*,0%,-7%,-5%,-8%,-15%
C[C@H](CO)N1C[C@H](C)[C@@H](CN(C)S(=O)(=O)c2cccs2)Oc2ccc(NS(=O)(=O)c3ccccc3)cc2C1=O,9.2µM*,·,·,·,0%,·
NC(=O)/N=C(\N)NC(=O)c1ccccc1,·,·,·,·,·,-4%[9.22 µM]
COc1ccc(-c2nn(-c3ccccc3)cc2/C=N/Nc2ccc(Cl)c(C(=O)O)c2)cc1OC,?,13µM*,1%,2%,10%,·
